Screens deposited in PubChem BioAssay by National Center for Advancing Translational Sciences (NCATS).
HCV inhibitor: qHTS Assay for Inhibitors of Hepatitis C Virus (HCV); Potency, µM (highest dose often 41.8 µM), for the others: at the highest dose activity change, negative = inhibition, most hits filed as inhibitors; AID 651820, 2012; 340,000 compounds, 3.4% hits; Huh7.5.1 HCVcc-Cre infection, luciferase reporter, 44 h; also: potency is read from the fitted curve at half-maximal effect; % is scaled to controls: 0 for no effect and ±100 for the full control effect
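1,000 cells/well; 4 h culture; + compound; + HCVcc-Cre (~0.5 moi); 44 h; luciferase substrate, RT 15 min; read 15 sec.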
AMA1-RON2 inh: qHTS for Inhibitors of AMA1-RON; Towards Development of Antimalarial Drug Lead: Primary Screen | AlphaScreen AMA1-biotinylated RON2 peptide binding | Potency, µM (titrated, usually from 58.2 µM), for inactives: at the highest dose activity change, negative = inhibition, usual class: inhibitors | 360,000 compounds, 0.2% hits;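 also: potency is read from the fitted curve at half-maximal effect; 0% = vehicle wells and -100% = peptide control; nearly all actives have a fitted effect of over 45% in size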
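AMA1 (3D7) with his tag at 25 nM final met compounds first, then biotinylated RON2 peptide at 25 nM; detection used donor plus acceptor beads, 10 µg/mL apiece, read by AlphaScreen after 30 min at room temperature.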
Pf growth 48h: Primary qHTS for delayed death inhibitors of the malarial parasite plastid, 48 hour incubation. P. falciparum luciferase growth in erythrocytes, 48 h. Potency, µM (series often up to 28.7 µM), inactives show at the top dose activity change, negative = inhibition, most hits filed as inhibitors. 310,000 compounds, 5.9% hits. AID 504832, 2011; also: potency is read from the fitted curve at half-maximal effect; % is scaled to controls: 0 for no effect and ±100 for the full control effect
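Read-out is firefly luciferase luminescence from an integrated reporter in P. falciparum, so falling signal marks reduced parasite growth. Infected erythrocytes were at 2% hematocrit and 0.1% parasitemia (final) in Albumax-supplemented RPMI 1640.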
Pf growth 96h: Primary qHTS for delayed death inhibitors of the malarial parasite plastid, 96 hour incubation; 320,000 compounds, 6.9% hits; P. falciparum luciferase reporter growth, 96 h; Potency, µM (doses to about 28.7 µM), inactives show top-dose activity change, negative = inhibition, usual class: inhibitors; also: potency is read from the fitted curve at half-maximal effect; % is scaled to controls: 0 for no effect and ±100 for the full control effect
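Luminescence readout: decreased luciferase signal marks inhibited growth of reporter-expressing P. falciparum in infected red cells (2% hematocrit, 0.05% parasitemia final), exposed to compound two generations (96 h, 37 C, 5% CO2).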
CHX counter: Cycloheximide Counterscreen for Small Molecule Inhibitors of Shiga Toxin. cell reporter, cycloheximide protein synthesis inhibition counterscreen. max response, %. 300,000 compounds, 12% hits; in the data active = max response mostly above about 13%, no sharp cut-off; inactive = mostly below about 14%; also: read at 38.3 µM for the half of the compounds with a filed dose; 0% is about no effect
Shiga inhibitor: A qHTS for Small Molecule Inhibitors of Shiga Toxin | Vero cells, Shiga toxin protein synthesis inhibition reporter | 290,000 compounds, 9.2% hits | inhibition, % at 38.7 µM; in the data active = inhibition mostly above about 28%, no sharp cut-off; inactive = mostly below about 43%; also: 0% is about no effect
Numbers without * were called inactive; ? = inconclusive; nt = not tested or not shown; + = active, no number; [ ] = another dose, or the depositor's remark. An excerpt weighted towards active compounds, which were near 21% of everything screened. Unless noted, calls follow the shape of the dose curve; as a rule, active = well fitted curve in the direction sought with a large enough effect; inconclusive = small, poorly fitted or top-dose-only effect, or another doubt; inactive = no such curve, though single readings can be large; an effect the other way counts as inactive or inconclusive.

SMILES	HCV inhibitor	AMA1-RON2 inh	Pf growth 48h	Pf growth 96h	CHX counter	Shiga inhibitor
O=C(N/N=C/c1ccc(-c2cccc([N+](=O)[O-])c2)o1)c1ccccc1O	-16%	12%	?	102%	7	30
COc1ccc(/C=C2\Sc3ccc(C(=O)N4CCc5ccccc5C4)cc3N(C)C2=O)cc1	12%	nt	4%	?	-3	-3
Cc1ccc(O)c(N=Nc2ccccc2)n1	-2%	49%	nt	nt	nt	nt
O=[N+]([O-])c1cc([N+](=O)[O-])c(Oc2ccc(Cl)c3cccnc23)cc1NN1CCCCC1	7%	-17%	?	1.5µM*	-2	1
CC1CC(C)CN(CC(=O)c2ccc(OC(F)F)cc2)C1 (centres undefined)	15%	12%	7%	-26%	34*	26*
CC1(CC(=O)N/N=C/c2cc([N+](=O)[O-])c(O)cc2O)OCCO1	8%	38%	-18%	-6%	1	-10
Cn1c(O)c(N=NC(=O)c2ccco2)c2ccccc21	7%	11%	84%	-3%	44*	145*
COc1ccc(NC(=O)c2ccco2)cc1N	-4%	8%	78%	8.3µM*	65*	66*
CCCCNC(=O)C(NC(=O)c1cccnc1OC)C(=O)c1ccccc1 (centres undefined)	nt	1%	nt	nt	nt	nt
COc1ccc(Cl)cc1C(=O)Nc1ccc(NC(C)=O)cc1	?	0%	-10%	35%	3	-2
O=C(NC1CCCC1)C(c1c[nH]c2ccccc12)N(C(=O)Cn1nnc(-c2ccc(Cl)cc2)n1)c1ccccc1 (centres undefined)	-25%	-10%	?	?	-3	-5
Cc1nnc(SCc2cccc([N+](=O)[O-])c2)s1	5%	13%	30%	?	18*	50
Cc1ccc(-c2ccc(CCC(=O)O)n2-c2cccc(O)c2)cc1	14%	-12%	131%	nt	40*	121*
O=C1c2ccccc2C(=O)N1CCCCSc1nnc2ccccn12	9%	3%	13µM*	?	1	20
O=C(C1CCC(CNc2c(N3CCCCC3)c(=O)c2=O)CC1)N1CCc2ccccc2C1 (centres undefined)	-7%	4%	9.3µM*	-44%	-3	-8
CN1CCN(C(=S)NC(=O)c2ccc(C(C)(C)C)cc2)CC1	-4%	85%	-14%	-20%	-2	-8
CN(C1=C(N2CCCCC2)C(=O)c2ccccc2C1=O)c1ccccc1	13µM*	9.5µM*	8.3µM*	nt	12	-3
CCOc1ccc(OCCn2c(=S)[nH]c3ccccc32)cc1	-2%	72%	?	?	2	-4
CC(Sc1ccc2c(c1)OCCO2)C(=O)Nc1ccc2c(c1)OCO2 (centres undefined)	-29%	10%	-10%	-8%	-2	30
CCn1cc(CNC(=O)c2ccc(Cl)c([N+](=O)[O-])c2)c(C)n1	11%	3%	-26%	15µM*	-2	28
COc1cc2c(cc1OC)CN(C(=O)CSc1nc3[nH]ncc3c(=O)n1-c1ccccc1)CC2	11µM*	19%	?	6%	-3	-8
O=C(CCc1ccccc1)c1nnc(-c2ccccc2)o1	-5%	40%	42%	25%	30*	42
Cc1ccccc1OCC(=O)Nc1cc(Cl)ccc1Oc1ccccc1	-2%	1%	?	5.2µM*	-4	-11
O=C1CNC(=S)N1Cc1ccc(F)cc1	17%	33%	12%	66%	5	3
CCC(C)NC(=O)CSc1nnc(-c2cc(-c3ccc(C)cc3)nc3ccccc23)n1N (centres undefined)	-2%	15%	nt	12µM*	1	-2
SMILES	HCV inhibitor	AMA1-RON2 inh	Pf growth 48h	Pf growth 96h	CHX counter	Shiga inhibitor
CNc1ccc(C=C2C=Cc3ccccc32)cc1	?	25µM*	nt	nt	nt	nt
Cc1cc(S(=O)(=O)NCCCN2CCOCC2)c(Cl)cc1Cl	14%	1%	19%	58%	-2	-3
Cc1nn2c(NCCN3CCOCC3)c3c(nc2c1-c1ccccc1)CCCC3	?	51%	?	13µM*	2	-5
Cc1ccccc1NS(=O)(=O)c1cccc(-c2nnc(-c3ccccc3)o2)c1	?	-9%	-29%	?	-2	-9
CCCC(=O)Nc1ccc2c(c1)c1ccccc1n2CC	?	5%	3%	95%	8	21
COc1ccc(-c2csc(NC(=O)c3ccc(C(C)(C)C)cc3)c2C(=O)O)cc1	?	-27%	nt	nt	nt	nt
CCCCOC(=O)CSc1nc2c(cc1C#N)C(=O)CC(C)(C)C2	9%	15%	15%	-7%	47*	+
COc1ccccc1N(C)S(=O)(=O)c1ccc(C(=O)N2CCCc3ccccc32)cc1	?	-26%	13µM*	?	6	-1
O=C(CNC(=O)c1sc2ccccc2c1Cl)NC1CC1	9%	13%	117%	98%	13*	31
c1ccc(-c2nnc(CSc3nc4ccccc4[nH]3)o2)cc1	22%	-10%	nt	32%	1	13
Nc1ccc(C(=O)N/N=C\c2cc(N=Nc3cccc4ccccc34)ccc2O)cc1	11µM*	32%	2.9µM*	3%	18*	30
COc1ccc(C(=O)N/N=C/c2c(CO)cnc(C)c2O)cc1	-6%	61%	?	?	-2	13
CCCNCC(O)Cn1c2ccccc2n2c(=O)cc(C)c(C#N)c12 (centres undefined)	?	9%[2.32 µM]	3.7µM*	12µM*	1	-2
C[C@@H]1CN([C@H](C)CO)C(=O)CCCn2nncc2CO[C@H]1CN(C)CC1CC1	nt	-2%	nt	nt	nt	nt
COc1ccc(/C=N/NC(=O)c2ccncc2)cc1OC	nt	5%	9%	9%	1	-10
O=C(Nc1ccccc1)Nc1csc2ccccc12	-16%	-20%	?	?	51*	148*
COC(=O)c1ccc(CN(C)S(=O)(=O)c2cccs2)cc1	16%	-25%	44%	43%	56*	76*
Cc1ccc(NC(=O)C2CCCN2C(=O)OC(C)(C)C)cc1C (centres undefined)	-2%	-3%	?	?	-4	-7
O=S(=O)(c1ccc2ccccc2c1)N1CCN(C(=S)Nc2ccc(F)c(Cl)c2)CC1	?	-15%	1µM*	0.33µM*	-2	14
